From PubChem BioAssay
Shown are actives, neighbours in structure and some others; about 0.73% of the full set was active somewhere.
Vc quorum ag: inducers of Vibrio cholerae quorum light production without autoinducers; V. cholerae BH1578 lux reporter, luminescence, 6 h; activation, % at 18.7 µM; 0.16% of 350,000 active; in the data active means activation mostly above about 9.7%, no sharp cut-off
BioA inh: inhibitors of Mycobacterium tuberculosis BioA enzyme; purified M. tuberculosis BioA enzyme, plate reader; inhibition, % at 9.99 µM; 0.096% of 360,000 active; in the data active means inhibition above about 40%
TcdB GH inh: blocks C. difficile toxin B glycohydrolase activity. P18177. TcdB glycohydrolase enzymatic assay, plate reader. inhibition, % at 9.99 µM. 0.24% of 350,000 active. AID 652162; in the data active means inhibition above about 10%
Y pestis TopoI: inhibitors of Yersinia pestis topoisomerase I | Y. pestis Topo-I cleavage product accumulation, plate reader | 0.064% of 360,000 active | activity, % at 10 µM; in the data active means activity above about 50%, passing the limit was not always enough
VHR inh abs: inhibitors of human VHR1 phosphatase (DUSP3); recombinant VHR phosphatase, pNPP absorbance; P51452; 0.52% of 290,000 active; inhibition, % at 13.3 µM; in the data active means inhibition above about 50%
* = called active by the depositor; i = inactive; . = not tested or not shown; + = active, no number.

SMILES | Vc quorum ag | BioA inh | TcdB GH inh | Y pestis TopoI | VHR inh abs
Cc1cc2oc(=O)cc(CN(C)Cc3ccccc3)c2cc1C(C)C | i | . | 1 | 64* | .
CC(=O)C1=CCC(c2ccccc2)N(S(=O)(=O)c2ccccc2)C1 (stereo not drawn) | . | 1 | 6 | . | .
COc1ccc(-c2cnc3c(c2)C(=O)N([C@@H](C)CO)C[C@H](C)[C@H](CN(C)C(=O)C2CCCCC2)O3)cc1 | . | -1 | 12* | . | .
COCC(=O)N(C)C[C@@H]1Oc2cc(-c3ccc(F)cc3)ccc2S(=O)(=O)N([C@@H](C)CO)C[C@H]1C | . | 2 | 0 | . | .
C[C@H](CO)N1C[C@H](C)[C@@H](CN(C)C(=O)CCCN(C)C)OCCCC[C@H](C)Oc2ccc(NC(=O)Nc3ccc4c(c3)OCO4)cc2C1=O | . | -3 | . | . | .
CC(C)NC(=O)COc1coc(CN2CCN(Cc3ccccc3)CC2)cc1=O | i | 1 | 1 | -3 | 53*
COCc1cn(CC[C@H]2CC[C@H](NC(=O)Nc3ccc(C(F)(F)F)cc3)[C@H](CO)O2)nn1 | . | -2 | 1 | . | .
CNC(=O)C[C@@H]1CC[C@@H]2[C@H](COC[C@H](O)CN2C(=O)c2ccccn2)O1 | . | 2 | 1 | . | .
CC(=O)c1c(N2CCN(c3ccccc3)CC2)nc(=S)n(-c2ccccc2)c1C | . | 2 | . | 19 | 3
O=C(Nc1cc(-c2ccccc2)[nH]n1)c1ccccc1F | 0 | -1 | 3 | -3 | 4
CCOC(=O)C(C(=O)OCC)C(=O)c1cc(OC)c(OC)c(OC)c1 | i | -1 | . | 2 | 52*
C[C@@H]1CN([C@@H](C)CO)S(=O)(=O)c2ccc(C#Cc3ccc(F)cc3)cc2O[C@@H]1CN(C)S(=O)(=O)c1ccc(F)cc1 | . | -3 | -1 | . | .
Clc1ccc(C2=Nn3c(nnc3-c3n[nH]c4c3CCC4)SC2)cc1 | 5 | 1 | . | 34 | -1
CCOC(=O)NCc1ccc2c(c1)cc(C)n2C | i | . | . | 2 | 51*
CCCCCCCN1C(N(C)C)=NC[C@@H]1Cc1ccccc1 | 1 | 3 | 13* | 11 | .
O=[N+]([O-])c1cccc(C(=Nc2ccccc2Cl)NO)c1 | i | 2 | . | 6 | 17
CO[C@H]1CN(C)C(=O)c2cc(NS(C)(=O)=O)ccc2OC[C@H](C)N(S(C)(=O)=O)C[C@@H]1C | . | -3 | -1 | . | .
CC(=O)Nc1cccc2cc(O)ccc12 | -1 | -3 | 22* | -8 | .
O=C(NCc1ccc(F)cc1)C1CC(=O)N(C2CCCCCCC2)C1 (stereo not drawn) | i | 5 | 2 | -2 | 56*
Cc1cc(O)ccc1NC(=O)c1ccccc1 | -2 | . | 12* | 2 | -12
CC(C)OC(=O)CCC(=O)Nc1nc2ccccc2s1 | 0 | -1 | 1 | 6 | 52*
CC(Oc1ccccc1)C(=O)N(CCC1=CCCCC1)c1c(N)n(Cc2ccccc2)c(=O)[nH]c1=O (stereo not drawn) | 23* | -1 | 0 | -3 | 12
CC(C)CC(=O)N1CCN(Cc2ccc(Cl)cc2)CC1 | i | 3 | 1 | 8 | 20
COc1ccc(C(=O)NC(C(=O)NCc2ccccc2OC)C(C)C)cc1 (stereo not drawn) | -2 | . | 15* | 5 | 8
Cc1ccc2nc(-c3ccc(SCC(=O)O)nc3)[nH]c2c1 | i | 0 | . | 55* | 23
SMILES | Vc quorum ag | BioA inh | TcdB GH inh | Y pestis TopoI | VHR inh abs
C[C@@H]1CN([C@@H](C)CO)C(=O)Cc2cc(N(C)C)ccc2O[C@H]1CN(C)CC1CC1 | . | -1 | -12 | . | .
COc1ccc(CN2CCOCCOCCOCCOCCOCC2)cc1 | 0 | . | -2 | -5 | 17
Cc1ccc(N2C(=O)C3Sc4[nH]c(=O)sc4C(c4ccccc4)C3C2=O)cc1 (stereo not drawn) | + | 2 | . | -6 | 20
Oc1ccc(/C=N/N2CCN(Cc3ccccc3)CC2)cc1 | 0 | -1 | 18* | 4 | 20
COc1ccc(-n2cc(C(=O)O)c3ccccc3c2=O)cc1 | i | 0 | 1 | 5 | 41
C=CC[C@@H](CC(=O)N(CCO)Cc1ccccc1)C(=O)NC[C@@H](OC(=O)[C@@H](CC=C)CC(=O)OC(C)(C)C)c1ccccc1 | 0 | 0 | 11* | 13 | .
COC(=O)C[C@H]1CC[C@@H]2[C@@H](COc3ccc(NC(=O)c4ccc(OC)cc4)cc3C(=O)N2C)O1 | . | 0 | 12* | . | .
CC(C)(C)OC(=O)NCCCCCc1nnc(SCc2ccccc2)o1 | i | 1 | 1 | 57* | -21
O=C(Oc1cccnc1)c1ccco1 | -8 | 0 | . | 4 | -4
O=C(Cn1ncc2c([nH]c3ccccc32)c1=O)N1CCN(c2ccc(F)cc2)CC1 | 0 | -2 | 1 | 6 | 51*
CO[C@H]1CN(C)C(=O)c2cc(NC(C)=O)ccc2OC[C@H](C)N(Cc2cncnc2)C[C@@H]1C | . | -1 | 1 | . | .
